# Compound activity (PubChem)
# Jurkat NFkB inh: inhibitors of induced NF-kB luciferase reporter, primary screen, TCR NF-kB activation inhibitor project, cell-based, luminescence, uHTS; Jurkat, PMA/ionomycin-induced NF-kB luciferase reporter; inhibition, % at 4 µM; hit rate 0.53% among 330,000; AID 435003, 2010; in the data active = inhibition above about 50%
# NTR1 ag: agonists of human NTR1, primary screen, imaging, U2OS cells, beta-arrestin-GFP, high content | NTR1-U2OS beta-arrestin-GFP spot imaging, agonist mode | activation, % at 20 µM | hit rate 0.17% among 330,000 | AID 493036, 2011;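 active = activation at or above 40% of the spot to cytoplasm intensity ratio, with at least 20 cells analyzed; inconclusive = wells under 20 cells, flagged as cytotoxic or low count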;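 also: 0% = DMSO without peptide and 100% = 100 nM NTR1 peptide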
# 697 NFkB inh: inhibitors of PMA/ionomycin-induced NF-kB reporter, 697 cells, primary screen, B-cell NF-kB inhibitor project, cell-based, luminescence, uHTS; 697 B-cell NF-kB luciferase reporter, 16 h; hit rate 0.33% among 330,000; inhibition, % at 4 µM; in the data active = inhibition above about 35%
# Beta apoptosis: inhibitors of cytokine-induced beta cell apoptosis, primary screen, luminescence | INS-1E cytokine-induced death, ATP luminescence, 48 h; percent of positive-control rescue, neutral wells zero | protection from apoptosis, % (no concentration beside the values) | hit rate 0.8% among 300,000 | AID 435005, 2010;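 active = Every replicate reaches about 75%, or at least half do and their mean reaches it too, limit read from the data; inconclusive = At least half of replicates reach the limit but their mean does not; inactive = Under half of replicates reach the limit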;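 also: 0% = cytokine-treated negative control wells and 100% = positive control rescue; higher means more ATP so stronger rescue from cytokine killing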
# A1 inh: caspase 3/7 activation in MEF A1-2A-BIM cells, primary screen, A1 inhibitor project, cell-based, luminescence, HTS; AID 2462, 2010; caspase activation, % (test concentration not listed); hit rate 0.066% among 330,000; Caspase-Glo 3/7 luminescence, 3 h; percent of clofoctol response, vehicle zero;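 active = over half of replicate activation scores above 10%, or exactly half above 10 with the replicate mean above 10; inconclusive = replicate mean below 10 yet half the replicates above 10; inactive = over half of replicates below 10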
# Mdm2-MdmX inh: inhibitors of human Mdm2-MdmX association, primary screen, cell-based, luminescence, split luciferase, SaOS-2, uHTS | Protein Mdm4 (Homo sapiens) + E3 ubiquitin-protein ligase Mdm2 (Homo sapiens), … | SaOS-2 split-luciferase Mdm2/MdmX complementation | inhibition, % at 8 µM | hit rate 3% among 330,000 | AID 485346, 2010;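 active = inhibition of at least 50% at 8 µM in the primary screen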
# Target sequence (O15151 whole entry, looked up): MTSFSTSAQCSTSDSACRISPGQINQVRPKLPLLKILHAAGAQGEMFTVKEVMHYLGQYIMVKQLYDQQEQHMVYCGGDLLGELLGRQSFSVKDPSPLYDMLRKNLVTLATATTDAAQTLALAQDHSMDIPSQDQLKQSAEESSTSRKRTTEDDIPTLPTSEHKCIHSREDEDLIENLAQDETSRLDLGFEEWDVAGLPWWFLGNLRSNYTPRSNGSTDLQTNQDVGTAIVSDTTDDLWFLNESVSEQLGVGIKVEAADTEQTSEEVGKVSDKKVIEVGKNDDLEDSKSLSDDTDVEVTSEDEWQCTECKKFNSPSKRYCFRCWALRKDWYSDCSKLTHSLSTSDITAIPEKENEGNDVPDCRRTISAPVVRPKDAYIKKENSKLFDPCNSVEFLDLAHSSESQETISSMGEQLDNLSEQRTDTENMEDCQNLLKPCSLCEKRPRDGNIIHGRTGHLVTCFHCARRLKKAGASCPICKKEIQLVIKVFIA
# Target sequence (Q00987 whole entry, looked up): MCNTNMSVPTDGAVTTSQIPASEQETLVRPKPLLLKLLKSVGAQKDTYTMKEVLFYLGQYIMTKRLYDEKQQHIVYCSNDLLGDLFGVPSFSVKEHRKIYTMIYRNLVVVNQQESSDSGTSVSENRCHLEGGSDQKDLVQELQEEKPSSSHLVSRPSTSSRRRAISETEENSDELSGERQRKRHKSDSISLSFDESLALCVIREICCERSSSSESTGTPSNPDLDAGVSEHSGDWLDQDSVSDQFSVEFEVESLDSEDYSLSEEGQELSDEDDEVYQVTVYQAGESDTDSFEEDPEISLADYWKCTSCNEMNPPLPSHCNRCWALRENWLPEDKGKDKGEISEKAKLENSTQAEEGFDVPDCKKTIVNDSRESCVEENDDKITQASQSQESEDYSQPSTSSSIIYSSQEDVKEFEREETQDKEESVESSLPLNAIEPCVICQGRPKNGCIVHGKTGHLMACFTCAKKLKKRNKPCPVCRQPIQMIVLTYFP
# 697 NFkB conf: PMA/ionomycin-induced NF-kB reporter inhibitors, 697 retest, confirmation, B-cell NF-kB inhibitor project, cell-based, luminescence, single concentration; hit rate 35% among 2,000; shares compounds with 697 NFkB inh; inhibition, % at 4 µM; 697 B-cell NF-kB luciferase, 16 h; in the data active = inhibition mostly above about 28%, no sharp cut-off; inactive = mostly below about 22%
# Starred values were filed as active, the others as inactive; ? = inconclusive; · = no result given. Only some compounds are listed: those with a hit (about 3.8% of all), similar ones and a draw of the others.
SMILES,Jurkat NFkB inh,NTR1 ag,697 NFkB inh,Beta apoptosis,A1 inh,Mdm2-MdmX inh,697 NFkB conf
Cc1cccc2cc(/C=N/Nc3ccc(C(=O)O)cc3)c(Cl)nc12,-76,0,-309,-23,-7,-87,-247
Cc1nnc(C)n1/N=C/c1ccccc1,-3,0,1,-3,0,-14,·
COc1ccc(Cc2c(C)nc(N)nc2Cl)cc1,15,-2,-2,-3,0,6,·
CCCC(=O)Nc1ccc2c(c1)c1ccccc1n2CC,-27,2,2,1,2,31,·
COCCNC(=O)c1ccc2c(c1)S(=O)(=O)c1cc(Cl)ccc1C2=O,-8,2,6,-3,-1,30,·
CC1CC(C)CN(S(=O)(=O)c2ccc(C(=O)NCCCn3ccnc3)cc2)C1 (stereo not given),2,0,70*,114*,0,0,50*
CCOc1ccc(NC(=O)CCCc2cc(-c3ccc(OCC)cc3)on2)cc1,-16,-1,40*,3,0,-7,40*
Cc1ccc(C)c(C(=O)OCC(=O)Nc2cccc(S(=O)(=O)N3CCCCC3)c2)c1,1,5,-24,10,1,15,·
CCOC(=O)Cc1ccc(NC(=O)c2ccc(C(C)(C)C)cc2)cc1,47,7,90*,6,1,49,64*
O=[N+]([O-])c1ccc(Cl)cc1NCC1CCCO1 (stereo not given),-12,1,-22,0,0,6,·
CC(C1CC1)N(Cc1ccccc1)C(=S)Nc1cccc(C(F)(F)F)c1 (stereo not given),3,5,-9,-14,1,17,·
COc1ccc([N+](=O)[O-])cc1NC(=O)COC(=O)c1ccccc1O,3,-1,19,3,0,23,·
Cc1ccc(NC(=O)c2ccc(-c3nn(C)c(=O)c4ccccc34)cc2)cc1,21,5,42*,-3,0,41,14
COC(CNC(=O)C1CCN(S(=O)(=O)c2ccc3nc4c(c(C(=O)O)c3c2)CC(C)CC4)CC1)OC (stereo not given),4,0,0,-5,0,5,·
COc1ccc(CCNC(=O)c2nnn(-c3ccccc3OC)c2N)cc1OC,-3,0,1,-1,0,21,·
Cc1nn(-c2ccccc2)c(C)c1NC(=O)COC(=O)CCCOc1ccccc1,-9,0,5,-2,1,14,·
CN(C)CCCN(Cc1ccccc1)C(=S)Nc1ccc(SC(F)F)cc1,-4,1,-4,-2,0,28,·
COc1ccc(C(=O)COC(=O)c2cc(S(=O)(=O)N3CCCCC3)ccc2N2CCOCC2)c(OC)c1,1,1,2,7,1,2,·
Cc1nn(CCCC(=O)Nc2cc(Oc3ccc(F)cc3)cc([N+](=O)[O-])c2)c(C)c1[N+](=O)[O-],-3,12,1,7,0,44,·
CC(=O)c1c(C)nc(Nc2nc3ccccc3s2)nc1C,-129,1,-291,7,-8,-87,-206
O=C(Nc1ccc(NC(=O)c2cc3ccccc3o2)cc1)c1ccc2c(c1)OCCO2,9,-1,72*,-8,-1,10,59*
Cc1cc(-c2csc3nc[nH]c(=S)c23)cc(C)c1C,2,18,35*,22,-1,40,-22
Cc1cc(NC(=O)CSc2nc3ccccc3c(=O)n2CCCC(=O)NCc2ccccc2)n[nH]1,-5,-1,12,·,1,1,·
CC(=O)c1csc(COc2ccc(Cl)cc2)n1,-110,-1,-371,2,-3,-39,-210
Cc1ccc(-c2nsc3c(N4CCC(C(N)=O)CC4)ncnc23)cc1,-91,0,78*,-3,-1,-67,53*
SMILES,Jurkat NFkB inh,NTR1 ag,697 NFkB inh,Beta apoptosis,A1 inh,Mdm2-MdmX inh,697 NFkB conf
S=c1[nH]nc(-c2cccc(Cl)c2)n1/N=C/c1ccc(-c2ccccc2Br)o1,-6,11,0,6,0,43,·
CCOC(=O)C1CCN(C/C=C/c2ccccc2OC)CC1,1,-1,38*,0,0,6,-2
Cc1cccc(NC(=O)c2c(O)c3ccccc3n(C)c2=O)c1,-121,1,-117,·,0,-78,·
CCN(CC(=O)NCc1cccs1)C(=O)CCOc1ccccc1,-1,2,5,-6,1,-7,·
CCC1=C(c2ccc(C)cc2)S(=O)(=O)N=C1N1CCC(C(=O)NCCCN2CCCCC2C)CC1 (stereo not given),12,-2,6,-4,0,5,·
CCC1(c2ccc(Cl)cc2)NC(=O)N(CC(=O)NC2CCCC(C)C2C)C1=O (stereo not given),22,0,39*,·,·,-24,-1
O=[N+]([O-])c1cc2cccnc2c2ncccc12,-4,5,-34,2,0,22,·
CC(C)NC(=O)c1ccc(CN2CCc3ccccc3C2)cc1,11,3,9,-2,1,13,·
CC(=O)Nc1ccc2nc(SCC(=O)O)sc2c1,-9,-1,36*,0,0,3,7
C(=C\c1nnc(-c2cccs2)o1)/c1ccccc1,-128,2,-260,4,-5,-155,-199
COc1ccc(CNc2ncc(-c3ccc(Cl)cc3)n2C)c(OC)c1OC,-5,0,-5,-2,1,-8,·
COc1ccccc1OC(=O)c1cc2ccccc2oc1=O,6,0,-1,-9,0,21,·
NS(=O)(=O)c1ccc(NC(=S)NNC(=O)c2ccc(Br)o2)cc1,-38,-1,-28,0,0,4,·
COc1ccc2c(c1)OC[C@H]1[C@H]2N2C(=O)c3cc(C)ccc3NC(=O)[C@@]2(C)[C@H]1c1ccccc1,1,-2,7,1,1,29,·
O=c1cc(Nc2ccc3c(c2)OCCO3)[nH]c(=O)n1-c1ccc(Cl)cc1,-3,0,38*,0,0,26,24
